# The panel holds about 79,000 compounds, 15% with a hit somewhere; the sample as a whole holds those more often. Values without a mark were called inactive. The source made the active and inactive calls. No stated cut-off is given here; in the data, active means growth inhibition above about 70%; inactive means the rest. Where a SMILES comes first, the peptide text is derived from it. The star is where a group is joined. Cbz = O=C(OCc1ccccc1)*
# Key:
# [1] = NCI Yeast Anticancer Drug Screen. Data for the rad50 strain (AID 155);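 further: 0% = growth of vehicle-only cultures of the same strain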; settings: S. cerevisiae rad50 strain growth inhibition; at 50.0 µM; hits give high values
# Method in brief: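 Readout: growth inhibition relative to vehicle-treated cultures. Compound exposure was carried out in a genetically defined yeast strain deficient in DNA damage repair.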
# [2] = NCI Yeast Anticancer Drug Screen. Data for the mec2-1 strain (AID 157); settings: S. cerevisiae mec2-1 strain, at 50.0 µM, hits give high values
# Method in brief: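 Strain: mec2-1 (DNA repair/cell cycle alteration). Compound exposure, then growth measured; inhibition expressed relative to vehicle.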
# [3] = NCI Yeast Anticancer Drug Screen. Data for the sgs1 mgt1 strain (AID 161);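 further: 0% = growth of cultures given vehicle only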; settings: S. cerevisiae sgs1 mgt1 strain, at 50.0 µM, hits give high values
# Method in brief: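 Test agents were incubated with a DNA-repair-mutant yeast strain. Growth was then read and compared against vehicle-treated controls.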
# [4] = NCI Yeast Anticancer Drug Screen. Data for the cln2 rad14 strain (AID 165);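 further: 0% = growth equal to vehicle treated cultures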; settings: S. cerevisiae cln2 rad14 strain, at 50.0 µM, hits give high values
# Method in brief: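 Compounds are applied to the cln2 rad14 yeast strain, and growth is then compared with that of vehicle-treated cultures to give inhibition.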
# [5] = NCI Yeast Anticancer Drug Screen. Data for the bub3 strain (AID 167); settings: S. cerevisiae bub3 mutant strain, at 50.0 µM, hits give high values
# Method in brief: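 Readout: yeast growth inhibition, expressed relative to vehicle-only wells. The test organism is a mutant strain from a panel with lesions in DNA repair or checkpoint genes.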
# [6] = NCI Yeast Anticancer Drug Screen. Data for the mlh1 rad18 strain (AID 175); settings: S. cerevisiae mlh1 rad18 strain growth inhibition; at 50.0 µM; hits give high values
# Method in brief: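 Read-out is yeast growth inhibition, calculated against vehicle-only controls. The compound was applied to a strain engineered with DNA damage repair alterations.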
SMILES,growth inhibition [1],growth inhibition [2],growth inhibition [3],growth inhibition [4],growth inhibition [5],growth inhibition [6]
Cc1cccc(-n2c(N)c(-c3nc4ccccc4[nH]3)sc2=S)c1,6.7%,-11.9%,13.4%,10.2%,3.4%,2.6%
Cc1ccc(C(C)C)cc1O,17.6%,9.5%,19.1%,27%,13.7%,32.4%
CCCOC(=O)C(=O)OCCC,2.15%,21.6%,-23.8%,-6%,-11.3%,-9.2%
COc1cccc(CC(=O)O)c1OC,22.9%,-4.75%,-12%,1.8%,-3.5%,12.6%
N#CNc1nc(N)cc(N)n1,2.25%,9.35%,-1.5%,-5.85%,-1%,-4.6%
O=C=Nc1ccc([N+](=O)[O-])cc1,-0.9%,15.7%,1.2%,-20.6%,32.9%,-8.75%
CCCCn1cccc1,33.2%,10.2%,9.3%,15%,26.8%,26.4%
O=[N+]([O-])c1cccc(-c2cc(-c3cccs3)cc(-c3ccccc3)n2)c1,6.7%,3.95%,-1.95%,-1.4%,2.85%,4.95%
CCC(/C=N\O)CC,-12.8%,2.6%,11.4%,-4.05%,-3.05%,17.1%
CCCCCCNc1ncnc2c1cnn2C,5.3%,6.85%,1.45%,-17.9%,38.7%,3.4%
CC(CO)C1C[C@H](O)[C@@]2(C)CC(=O)C=C(CO)[C@@H]2C1 (some centres undefined),35%,22.6%,-3.55%,25.9%,-7.15%,-46%
CC(CC(=O)O)C(C)C(=O)O (centres undefined),-7.9%,-4.45%,-6.4%,-7.7%,0.5%,-13.4%
N#C/C(=C/c1ccc[nH]1)C(=O)O,-11.6%,-10.2%,-6.9%,-1%,-5.05%,-25.9%
O=C(NCCCCCCNC(=O)OCOC(=O)NCCCCCCNC(=O)Nc1ccc(SCCO)cc1)Nc1ccc(SCCO)cc1,15.7%,12.4%,16.3%,21.1%,27.2%,-36.9%
C[NH-].C[NH-].C[NH-].C[NH-].O=C(O)c1cc(C(=O)O)c(C(=O)O)cc1C(=O)O.[Pt+2].[Pt+2],-6.25%,-2.6%,-2.05%,-36%,0.55%,13.3%
CC(=O)N(C)c1cccc2cccc(S(=O)(=O)O)c12,-18.2%,-19.1%,-17.1%,-59.2%,-2.05%,-15.3%
CC1CCC(Oc2nc3c(c(=O)n(C)c(=O)n3C)n2C)CC1 (centres undefined),-4.75%,-2.85%,-14.8%,2%,-8.7%,-12.5%
O=C(Nc1ncccn1)c1ccc(Cl)cc1Cl,-11.9%,4.8%,30.6%,-21.5%,10.6%,32.3%
c1ccc(C2SCCN2c2ccccc2)cc1 (centres undefined),9.2%,-0.35%,-20.4%,9.95%,11.8%,-14.4%
COc1cc(C2C(Cl)C(=O)N2NC(=O)c2ccc(N)cc2)cc(Br)c1O (centres undefined),16.3%,0.95%,4.05%,-38%,5.85%,-11.2%

SMILES,growth inhibition [1],growth inhibition [2],growth inhibition [3],growth inhibition [4],growth inhibition [5],growth inhibition [6]
CC(=O)Oc1cc(N(C)C)ccc1SC(Cl)(Cl)Cl,-14.7%,-17.9%,-12.1%,-61.6%,22.6%,-25.6%
O=C(/C=C/c1ccccc1)N/N=C/c1ccncc1,5.2%,24.9%,1.6%,-9.2%,-0.45%,11.3%
CC(=O)OCC1OC(N2C(=O)/C(=C/c3ccc4c(c3)OCO4)SC2=S)C(OC(C)=O)C(OC(C)=O)C1OC(C)=O (centres undefined),1.5%,-12.2%,-20.9%,1.15%,0.15%,0.2%
O=C(NC(Cc1ccccc1)C(=O)N1CCCC1C(=O)O)OCc1ccccc1 (stereo not drawn) (Cbz-Phe-Pro-OH; configuration not given here),7.75%,2.55%,-7.05%,-13.9%,-1.75%,5.05%
CC(=O)n1c2ccccc2c2nc3ccccc3nc21,0.3%,10.4%,11.9%,-30.9%,-19.6%,-14.1%
COC(=O)C1(C2CCCCCCC2=O)NC(=S)NC(=O)C1C#N (centres undefined),4.35%,-18.8%,-28.1%,11.2%,-24.9%,-4.05%
C=Cc1c2ccccc2cc2c1ccc1ccccc12,89.3% (active),95.2% (active),93.5% (active),87.2% (active),93.3% (active),95.2% (active)
COC(=O)CSSCc1ccccc1,3.5%,1.5%,3.65%,-26.1%,-28.1%,6.35%
CCCCI(O)OS(=O)(=O)c1ccc(C)cc1,5.65%,3.1%,-2.85%,-7.7%,-3.9%,-32.6%
O=C(/C=C/c1ccsc1)c1ccsc1,-38.9%,-51.9%,-22.9%,3.6%,9.5%,-3.05%
CN(C)C(=Nc1ccccc1)N(C)N,-1.2%,5.7%,-12.9%,0.75%,1.9%,0.95%
O=C1CCC2c3ccccc3NCN12 (centres undefined),7.05%,7.75%,-35.6%,22.4%,-15.2%,-31.8%
CC1CCC(C(C)C)C2(C1)OC(CCl)CS2 (centres undefined),-0.35%,14.7%,7.8%,-18.1%,26.9%,1.95%
CCOC(=O)CCC(NC(=O)c1ccc(NCc2ccc3nc(-c4ccccc4)c(Cl)nc3c2)cc1)C(=O)OCC (centres undefined),29.7%,-3.85%,-5.3%,-5.6%,1.7%,4.3%
Cc1ccc2c(c1)NC(c1ccc(C(=O)O)cc1)c1cccn1-2 (centres undefined),29.7%,8.95%,0.45%,7.7%,19.3%,23.2%
Cc1ccccc1C(=O)OCCBr,10.3%,-6.2%,4.15%,-27.1%,8.2%,2.9%
CCOC(=O)C(C(=O)OCC)(C(=O)C(F)(F)C(F)(F)C(F)(F)C(F)(F)C(=O)C(C(=O)OCC)(C(=O)OCC)c1ccccc1)c1ccccc1,3.75%,0%,-3.7%,-10.6%,7.75%,11.1%
COc1ccc(C2CCCCCC2OC(=O)c2ccc([N+](=O)[O-])cc2)c(OC)c1OC (centres undefined),16%,11.5%,-2.45%,42.9%,2.6%,1.7%
CNC(=O)Nc1ccnc(=O)[nH]1,-10.6%,-1.85%,-6.15%,-28.3%,-9.55%,-8.8%

# — PubChem BioAssay (NCI)
